From PubChem
HSF-1 act: increases HSF-1 driven luciferase reporter signal; hit rate 1.7% among 300,000; NIH3T3-HGL HSF-1 luciferase reporter, MG132, 8 h; 100% = twice DMSO control signal; activation, % at 9 µM; AID 504408;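 active means mean replicate activation of at least 50% with a set share of replicates each reaching 50%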
DAX1 inh: inhibitors of human orphan nuclear receptor DAX1 (NR0B1) | HEK293 Gal4-DAX1 luciferase reporter, luminescence | hit rate 0.99% among 340,000 | P51843 | inhibition, % at 6.75 µM;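 active means inhibition above the mean over all tested compounds plus 3 SD, cut at about 4.2% in these data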;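 further: inhibition shows as a rise in luminescence from relieved DAX1 repression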
Target sequence (P51843 207-470 limits assumed): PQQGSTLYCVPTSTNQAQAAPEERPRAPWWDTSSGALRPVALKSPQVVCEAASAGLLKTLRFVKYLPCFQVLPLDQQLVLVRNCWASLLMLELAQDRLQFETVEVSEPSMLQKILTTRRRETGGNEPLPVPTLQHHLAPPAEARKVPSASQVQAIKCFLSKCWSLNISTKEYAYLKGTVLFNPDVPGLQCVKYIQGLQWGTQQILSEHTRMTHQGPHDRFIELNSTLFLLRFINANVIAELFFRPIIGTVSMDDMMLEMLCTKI
AHR act: human AHR activation; P35869; AHR-responsive luciferase reporter cells, luminescence; activation, % at 5 µM; hit rate 2.5% among 320,000; AID 2796; in the data active means activation above about 47%
GAA850 FXN act: frataxin GAA850 promoter activation; HEK293 lucGAA850 FXN promoter luciferase reporter, 24 h; percent of 10 µM SAHA response; activation, % at 6 µM; hit rate 0.56% among 360,000; AID 540364;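 active means activation above the average of all compounds screened plus 3 SD, cutoff fixed separately per campaign, cut at about 7.5% in these data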
HSF1 inh: HSF1 inhibition; NIH3T3-HGL HSE-luciferase, MG132-induced, luminescence 8 h; active compounds read low; activity change, negative = inhibition, % at 7.5 µM (by protocol); hit rate 0.77% among 300,000; AID 2098;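 active means more than half of replicate wells show activity change below -50%, luminescence cut by over half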;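 further: luciferase reports HSF-1 transcriptional activity via heat shock element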
AHR act confirm: human AHR activation, confirmation; shares compounds with AHR act; human cells, AHR-responsive luciferase reporter, luminescence; activation, % at 9 µM; hit rate 87% among 2,300; in the data active means activation above about 49%;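 further: HepG2 hepatoma cells carrying a DRE-driven firefly luciferase reporter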
PXR act counter: counter-screen for AHR activators: human PXR activators; hit rate 88% among 2,300; shares compounds with AHR act; activation, % at 11.6 µM; cell-based PXR reporter, luciferase luminescence; AID 434939; in the data active means activation above about 11%;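 further: human hepatoma DPX-2 cells expressing full-length human PXR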
Numbers stand for hits. Shown are actives, neighbours in structure and some others; about 5.4% of the full set was active somewhere.

CCOC(=O)C1CCCN(C(=O)c2cccc(C(F)(F)F)c2)CC1 (stereo unspecified) was read as GAA850 FXN act inactive.
Cc1nn(-c2ccccc2)c(Cl)c1/C=N/N1CCN(c2ccccn2)CC1 was read as HSF-1 act inactive, DAX1 inh inactive, AHR act 161, GAA850 FXN act inactive, HSF1 inh inactive, AHR act confirm inactive and PXR act counter 27.
`N#C/C(=C1/CCCCCN1)c1nc2ccccc2s1` gave HSF-1 act inactive, DAX1 inh inactive, AHR act 87, GAA850 FXN act inactive, HSF1 inh inactive, AHR act confirm 122 and PXR act counter 56.
`O=C(NC(=S)Nc1ccccc1N1CCCC1)c1ccccc1[N+](=O)[O-]` gave HSF-1 act inactive, DAX1 inh inactive, AHR act inactive, GAA850 FXN act inactive and HSF1 inh inactive.
O=C(Nc1cccc(C(=O)N2CCOCC2)c1)C1CC1 was read as DAX1 inh inactive and GAA850 FXN act inactive.
Screening CCN(CC)C(=O)Cn1cc(C(=O)C(=O)N2CCN(C)CC2)c2ccccc21 returned HSF-1 act inactive, DAX1 inh inactive, AHR act inactive, GAA850 FXN act inactive and HSF1 inh inactive.
Screening Cc1ccc[n+](CC(=O)c2ccc(Br)cc2)c1C returned HSF-1 act inactive, DAX1 inh inactive, AHR act 83, GAA850 FXN act inactive, HSF1 inh inactive and AHR act confirm 47.
CS(=O)(=O)N(CC(=O)Nc1c(F)cccc1F)c1ccc(C23CC4CC(CC(C4)C2)C3)cc1 was read as HSF-1 act inactive, DAX1 inh inactive, AHR act inactive, GAA850 FXN act inactive and HSF1 inh inactive.
Nc1c(Cl)cc(-c2csc(NC(CO)c3nc4ccccc4n3CCOCCO)n2)cc1Cl (stereo unspecified) was read as HSF-1 act inactive, DAX1 inh inactive, AHR act 80, GAA850 FXN act inactive, HSF1 inh inactive, AHR act confirm 90 and PXR act counter 104.
Screening CCOc1ccccc1Nc1nc(N)nc(CSc2nccc(C)n2)n1 returned HSF-1 act inactive, DAX1 inh inactive, AHR act 81, GAA850 FXN act inactive, HSF1 inh inactive, AHR act confirm 70 and PXR act counter 60.
Screening Cn1nc(-c2ccc(Cl)cc2)c2cc(C(=O)N3CCN(c4ccccn4)CC3)sc21 returned HSF-1 act inactive, DAX1 inh inactive, AHR act 106, GAA850 FXN act inactive, HSF1 inh inactive, AHR act confirm 71 and PXR act counter 45.
CC(=O)n1cc(/C=N/NC(=O)c2sc(C)nc2C)c2ccccc21 was read as HSF-1 act inactive, DAX1 inh inactive, AHR act 94, GAA850 FXN act inactive, HSF1 inh inactive and AHR act confirm 64.
`COc1ccc(Cl)cc1Nc1nc(-c2sc(NC(=O)c3ccco3)nc2C)cs1` gave HSF-1 act inactive, DAX1 inh inactive, AHR act 106, GAA850 FXN act inactive, HSF1 inh inactive, AHR act confirm 75 and PXR act counter 21.
Cc1ccc(-c2nc3nc4ccccc4nc3n2Cc2ccco2)cc1 was read as HSF-1 act inactive, DAX1 inh inactive, AHR act inactive, GAA850 FXN act inactive and HSF1 inh inactive.
NC(=S)N/N=C/c1ccc(-c2cc(Cl)c(Cl)cc2Cl)o1 was read as HSF-1 act inactive, DAX1 inh inactive, AHR act 108, GAA850 FXN act inactive, HSF1 inh inactive, AHR act confirm 102 and PXR act counter 22.
For Cc1cccc(NC(=S)N/N=C/c2cccc([N+](=O)[O-])c2)c1 the results were HSF-1 act inactive, DAX1 inh inactive, AHR act 134, GAA850 FXN act inactive, HSF1 inh inactive, AHR act confirm 145 and PXR act counter 41.
For Cc1c(-c2ccc(O)cc2)nc2nc(-c3ccccc3)c(-c3ccccc3)nn12 the results were HSF-1 act inactive, AHR act inactive and HSF1 inh inactive.
`c1ccc(-c2cc3c(-n4cccc4)ncnc3o2)cc1` gave HSF-1 act inactive, DAX1 inh inactive, AHR act 86, GAA850 FXN act inactive, HSF1 inh inactive, AHR act confirm 105 and PXR act counter 23.
`CCn1c2ccccc2c2cc(NC(=O)c3cccc([N+](=O)[O-])c3C)ccc21` gave HSF-1 act inactive, DAX1 inh inactive, AHR act 113, GAA850 FXN act inactive, HSF1 inh inactive, AHR act confirm 87 and PXR act counter 55.
`Cc1ncc(CN2CCCC(C(=O)Nc3ccc(-n4ccnc4C)cc3)C2)cn1` (stereo unspecified) gave HSF-1 act inactive, DAX1 inh inactive, AHR act inactive, GAA850 FXN act inactive and HSF1 inh inactive.
Screening O=C(c1ccccc1F)N1CCCC(N2CCN(Cc3ccc4c(c3)OCO4)CC2)C1 (stereo unspecified) returned DAX1 inh inactive and GAA850 FXN act inactive.
For CC(C)Oc1cccc(C(=O)Nc2nnc([C@H]3C[C@H](O)[C@@H](CO)O3)s2)c1 the results were GAA850 FXN act inactive.
For O=C(Nc1ccc(F)c(F)c1)c1oc2ccccc2c1NC(=O)C1CCCO1 (stereo unspecified) the results were DAX1 inh inactive, AHR act 81, GAA850 FXN act inactive, AHR act confirm 135 and PXR act counter 24.
N/C(Cc1nc(-c2ccc(F)cc2)cs1)=N\O was read as HSF-1 act inactive, AHR act inactive, GAA850 FXN act inactive and HSF1 inh inactive.
For NC(=Nc1ccccc1)NC(=O)c1nc(Cl)c(N)nc1N the results were HSF-1 act inactive, DAX1 inh inactive, AHR act 86, GAA850 FXN act inactive, HSF1 inh inactive, AHR act confirm inactive and PXR act counter 35.
Screening CCN(CC)S(=O)(=O)c1ccc2c(c1)c(=O)c(C(=O)NCCCN(C)c1ccccc1)cn2C returned HSF-1 act inactive, DAX1 inh inactive, AHR act inactive, GAA850 FXN act inactive and HSF1 inh inactive.
Screening CCC1Oc2ccccc2N(CC(=O)NCCCN2CCN(c3ccc(OC)cc3)CC2)C1=O (stereo unspecified) returned HSF-1 act inactive, DAX1 inh inactive, AHR act inactive, GAA850 FXN act inactive and HSF1 inh inactive.
Screening COc1cc2c(cc1OC)/C(=C/c1ccc(Br)cc1)C(=O)OC2 returned HSF-1 act inactive, DAX1 inh inactive, AHR act 85, GAA850 FXN act inactive, HSF1 inh inactive, AHR act confirm 60 and PXR act counter 15.
